Measured values from PubChem BioAssay (Tox21).
Records with an inconclusive call do not appear. Activity calls are given as the source filed them. Unless noted, calls come from the whole dose curve.

Experiments:
[1] = Nuclear factor erythroid 2-related factor 2/antioxidant responsive element (Nrf2/ARE) small molecule agonists: qHTS cell viability counter screen in human keratinocytes (AID 1919968; active = well fitted curve in the direction sought with a large enough effect in the repeat runs; an effect the other way counts as inactive or inconclusive; note: nearly all actives have a fitted effect of over 55% in size; note: potency is the fitted concentration of half-maximal effect)
Outline: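 Viability counter-screen: KeratinoSens reporter cells, DMSO-delivered compounds, 23 h at 37 C, CellTiter-Fluor fluorescence.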

[2] = target: Gonadotropin-releasing hormone receptor (Homo sapiens) (UniProt P30968); experiment: Human gonadotropin-releasing hormone receptor (GnRHR) small molecule agonists, calcium flux assay in GnRHR-HEK293 cells (AID 1920063); note: nearly all actives have a fitted effect of over 35% in size; note: potency is the fitted concentration of half-maximal effect
Outline: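 Tox21-format agonist screen using human GnRHR-expressing HEK293 cells and a fluorescent calcium dye; kinetic 3-min fluorescence reading after compound addition, 15-point concentration series run in triplicate.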

[3] = target: KiSS-1 receptor (Homo sapiens) (UniProt Q969F8); experiment: Human kisspeptin (KISS1R) small molecule agonists, calcium flux assay in KISS1R-HEK293 cells (AID 1920064; active = well fitted curve in the direction sought with a large enough effect in the repeat runs; an effect the other way counts as inactive or inconclusive)
Outline: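 Intracellular calcium mobilization in KISS1R-HEK293 cells was recorded by fluorescence (Ex/Em 480/540) for 3 min following compound addition to cells pre-loaded 1 h with calcium dye.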

[4] = G protein-coupled receptor (GPCR) small molecule agonists, calcium flux assay: HEK293 wild type cell line counter screen (AID 1920065)
Outline: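 In this agonist-mode screen, ATP is the positive control and DMSO the vehicle. Cells grow 18 h before a 1 h dye incubation at 37 C; signal is taken at Ex/Em 480/540 over 3 min.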

[5] = p53 small molecule agonists, cell-based qHTS assay with human liver microsomes (AID 1963577)
Outline: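 Compounds act here after metabolic activation: human liver microsomes and NADPH, both at 0.5 mg/mL final, were co-added to p53RE-bla cells. Incubation ran 16 h at 37 C, followed by LiveBLAzer detection.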

[6] = p53 small molecule agonists, cell-based qHTS assay with rat liver microsomes (AID 1963578)
Outline: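 Read-out is beta-lactamase reporter fluorescence (LiveBLAzer, 2 h, room temperature, dark) in p53RE-bla cells treated 16 h at 37 C with compound, rat liver microsomes and NADPH, both 0.5 mg/mL final.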

[7] = p53 small molecule agonists, cell-based qHTS assay with human liver microsomes: qHTS cell viability counter screen (AID 1963579); note: nearly all actives have a fitted effect of over 45% in size; note: potency is the fitted concentration of half-maximal effect
Outline: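 Cells carrying the p53 response-element beta-lactamase reporter are treated for 16 h at 37 C with test compounds in the presence of human liver microsomes and NADPH (both 0.5 mg/mL final); ATP-based CellTiter-Glo luminescence then reports viability.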

[8] = p53 small molecule agonists, cell-based qHTS assay with rat liver microsomes: qHTS cell viability counter screen (AID 1963580); note: nearly all actives have a fitted effect of over 45% in size; note: potency is the fitted concentration of half-maximal effect
Outline: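 In HCT-116 cells carrying a p53 response element-bla reporter, compounds were metabolically activated in situ by rat liver microsomes with NADPH over 16 h. Cell ATP content then served as the cytotoxicity measure.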

[9] = target: 5-hydroxytryptamine receptor 2A (Homo sapiens) (UniProt P28223); experiment: 5-hydroxytryptamine receptor 2A (HTR2A) small molecule agonists, cell-based qHTS assay (AID 1963587); note: nearly all actives have a fitted effect of over 30% in size; note: potency is the fitted concentration of half-maximal effect
Outline: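 HTR2A-CHO cells, plated 18 h at 37 C/5% CO2, dye-loaded 1 h at 37 C; compounds in DMSO added by pin tool (agonist mode). Intracellular calcium flux read as kinetic fluorescence on FDSS over 2 min at 1 s intervals.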

[10] = target: Muscarinic acetylcholine receptor M1 (Homo sapiens) (UniProt P11229); experiment: Cholinergic receptor muscarinic 1 (CHRM1) small molecule agonists, cell-based qHTS assay (AID 1963589); note: nearly all actives have a fitted effect of over 35% in size
Outline: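 Stable CHRM1-CHO cells (human receptor) were incubated 18 h, dye-loaded for 1 h at 37 C and exposed to test compounds for agonist activity, with calcium-dependent fluorescence followed kinetically.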

[11] = cAMP Responsive Elements (CRE) small molecule agonists, cell-based qHTS assay (AID 1963590)
Outline: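 FRET-based beta-lactamase readout (LiveBLAzer B/G, 2 h RT) quantified CRE activation in HEK 293T CRE-bla cells after 3 h treatment with DMSO-dissolved compounds.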

[12] = cAMP Responsive Elements (CRE) small molecule antagonists, cell-based qHTS assay (AID 1963591; active = well fitted inhibition curve with a large enough effect in the signal ratio in the repeat runs, not every such curve was filed as active; the % refers to the signal ratio; note: potency is the fitted concentration of half-maximal effect)
Outline: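 qHTS in CRE-bla HEK 293T cells: compound in DMSO, then 0.25 uM NKH477 (final), 3 h at 37 °C/5% CO2; beta-lactamase FRET read-out after 2 h substrate incubation.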

[13] = target: Beta-2 adrenergic receptor (Homo sapiens) (UniProt P07550); experiment: Adrenergic beta2 receptor (ADRB2) small molecule antagonists, cell-based qHTS assay (AID 1963592); note: series mostly up to about 92 µM; nearly all actives have a fitted effect of over 50% in size
Outline: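 Cells (CHO, stable ADRB2 overexpression) incubated 18-20hr at 37C; compounds added from DMSO; agonist mix (1nM isoproterenol, 100uM IBMX, 25uM Ro-20-1724) added; 0.5hr RT; d2-cAMP and anti-cAMP-cryptate added; 1hr RT; 665/615 nm read.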

[14] = target: D(2) dopamine receptor (Homo sapiens) (UniProt P14416); experiment: Dopamine D2 receptor (DRD2) small molecule agonists, cell-based qHTS assay (AID 1963594); note: nearly all actives have a fitted effect of over 35% in size
Outline: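 HEK293 cells stably expressing DRD2 were cultured 24 h at 37 C, then given Ro20-1724 (0.1 mM final) and compounds for 10 min at room temperature. NKH477 (200nM) was then added for 30 min. cAMP was read by HTRF.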

[15] = target: D(2) dopamine receptor (Homo sapiens) (UniProt P14416); experiment: Dopamine D2 receptor (DRD2) small molecule antagonists, cell-based qHTS assay (AID 1963595; active = well fitted inhibition curve with a large enough effect in the signal ratio in the repeat runs, with a control signal flat; the % refers to the signal ratio; note: potency is the fitted concentration of half-maximal effect)
Outline: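 Stable D2 receptor HEK293 line, 24 h after seeding. Compound preincubated 10 min, then quinpirole (12 nM) with forskolin analogue NKH477 (200 nM), 30 min, room temperature. Detection by time-resolved FRET of cAMP.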

[16] = target: 5-hydroxytryptamine receptor 2A (Homo sapiens) (UniProt P28223); experiment: 5-hydroxytryptamine receptor 2A (HTR2A) small molecule antagonists, cell-based qHTS assay (AID 1963586); note: nearly all actives have a fitted effect of over 45% in size
Outline: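 Antagonist-mode intracellular calcium assay: DOI (4 nM) added after 5 min compound pre-incubation at room temperature to dye-loaded HTR2A-CHO cells. Fluorescence followed for 3 min, sampled every second.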

[17] = target: Muscarinic acetylcholine receptor M1 (Homo sapiens) (UniProt P11229); experiment: Cholinergic receptor muscarinic 1 (CHRM1) small molecule antagonists, cell-based qHTS assay (AID 1963588); note: nearly all actives have a fitted effect of over 40% in size
Outline: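 CHRM1-CHO calcium-flux assay, antagonist mode. Cells were seeded 18 h, dye-loaded 1 h at 37 C and given compound for 5 min at RT, then acetylcholine was added at 50nM. FDSS fluorescence was read 3 min; 15 concentrations, three runs.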

[18] = p53 small molecule agonists, cell-based qHTS assay (AID 1963582; active = well fitted activation curve with a large enough effect in the signal ratio in the repeat runs, not every such curve was filed as active; the % refers to the signal ratio)
Outline: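 Agonist activity was scored from beta-lactamase FRET fluorescence in p53RE-bla cells treated 16 h at 37 C with compounds in DMSO, substrate incubation being 2 h at room temperature.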

[19] = target: Beta-2 adrenergic receptor (Homo sapiens) (UniProt P07550); experiment: Adrenergic beta2 receptor (ADRB2) small molecule agonists, cell-based qHTS assay (AID 1963593);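 note: CHO cells stably overexpressing human ADRB2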
Outline: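 CHO cells stably over-expressing ADRB2 were plated overnight at 37C, then dosed with compounds plus a stimulation mix containing 100uM IBMX and 25uM Ro-20-1724 for 0.5hr at room temperature. cAMP was measured by HTRF competition, 1hr.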

[20] = p53 small molecule agonists, cell-based qHTS assay: qHTS cell viability counter screen (AID 1963581); note: nearly all actives have a fitted effect of over 45% in size; note: potency is the fitted concentration of half-maximal effect
Outline: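 Compounds are pinned onto HCT-116 p53RE-bla cells and left 16 h at 37 C. Following the reporter FRET read, ATP is quantified by CellTiter-Glo luminescence after 30 min at room temperature.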

Measured: Potency

KiSS-1 receptor (Homo sapiens), sequence (Q969F8 whole entry, looked up): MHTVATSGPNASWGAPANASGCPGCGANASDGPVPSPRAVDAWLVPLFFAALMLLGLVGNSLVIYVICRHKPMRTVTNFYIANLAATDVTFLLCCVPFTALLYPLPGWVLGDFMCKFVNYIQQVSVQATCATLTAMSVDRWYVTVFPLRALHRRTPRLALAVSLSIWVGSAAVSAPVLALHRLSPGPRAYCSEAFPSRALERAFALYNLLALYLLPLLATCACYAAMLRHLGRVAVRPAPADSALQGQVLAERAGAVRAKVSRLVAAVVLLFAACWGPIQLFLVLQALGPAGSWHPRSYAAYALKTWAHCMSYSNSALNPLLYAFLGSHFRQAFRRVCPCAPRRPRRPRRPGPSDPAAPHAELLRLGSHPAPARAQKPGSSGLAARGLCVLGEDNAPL
Muscarinic acetylcholine receptor M1 (Homo sapiens), sequence (P11229 whole entry, looked up): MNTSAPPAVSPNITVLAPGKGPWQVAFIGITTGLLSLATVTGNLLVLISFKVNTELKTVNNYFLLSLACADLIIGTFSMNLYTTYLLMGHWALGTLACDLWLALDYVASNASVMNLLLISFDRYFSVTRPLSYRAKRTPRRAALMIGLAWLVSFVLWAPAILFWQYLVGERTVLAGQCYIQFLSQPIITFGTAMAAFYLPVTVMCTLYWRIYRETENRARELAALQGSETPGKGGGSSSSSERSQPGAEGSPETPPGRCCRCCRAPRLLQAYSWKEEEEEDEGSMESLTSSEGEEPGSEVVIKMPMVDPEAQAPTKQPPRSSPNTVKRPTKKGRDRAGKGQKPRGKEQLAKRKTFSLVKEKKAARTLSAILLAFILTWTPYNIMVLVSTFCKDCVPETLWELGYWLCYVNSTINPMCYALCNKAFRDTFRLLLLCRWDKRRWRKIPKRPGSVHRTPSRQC
Beta-2 adrenergic receptor (Homo sapiens), sequence (P07550 whole entry, looked up): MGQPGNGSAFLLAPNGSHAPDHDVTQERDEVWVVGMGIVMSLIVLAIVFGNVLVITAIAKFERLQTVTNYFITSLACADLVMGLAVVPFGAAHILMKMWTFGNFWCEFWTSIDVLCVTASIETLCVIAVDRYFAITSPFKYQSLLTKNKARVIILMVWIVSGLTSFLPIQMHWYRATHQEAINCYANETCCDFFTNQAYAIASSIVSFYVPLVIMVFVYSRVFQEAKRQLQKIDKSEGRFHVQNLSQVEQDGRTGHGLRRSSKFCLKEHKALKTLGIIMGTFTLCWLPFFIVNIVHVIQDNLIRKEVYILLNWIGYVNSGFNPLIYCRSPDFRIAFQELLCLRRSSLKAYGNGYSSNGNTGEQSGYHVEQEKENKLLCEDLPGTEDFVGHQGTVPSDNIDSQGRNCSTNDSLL
D(2) dopamine receptor (Homo sapiens), sequence (P14416 whole entry, looked up): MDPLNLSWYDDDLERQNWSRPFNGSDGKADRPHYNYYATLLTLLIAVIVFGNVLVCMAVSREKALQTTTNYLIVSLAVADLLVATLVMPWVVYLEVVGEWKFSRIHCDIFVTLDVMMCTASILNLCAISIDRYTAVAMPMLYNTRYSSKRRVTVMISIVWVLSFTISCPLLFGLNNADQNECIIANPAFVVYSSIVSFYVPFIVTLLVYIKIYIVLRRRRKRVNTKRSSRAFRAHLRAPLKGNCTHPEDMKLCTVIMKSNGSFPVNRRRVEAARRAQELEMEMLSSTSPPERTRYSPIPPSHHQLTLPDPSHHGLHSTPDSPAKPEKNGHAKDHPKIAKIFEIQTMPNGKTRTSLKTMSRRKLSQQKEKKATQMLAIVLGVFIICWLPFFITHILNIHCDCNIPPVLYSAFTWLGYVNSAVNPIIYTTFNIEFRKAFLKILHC
Gonadotropin-releasing hormone receptor (Homo sapiens), sequence (P30968 whole entry, looked up): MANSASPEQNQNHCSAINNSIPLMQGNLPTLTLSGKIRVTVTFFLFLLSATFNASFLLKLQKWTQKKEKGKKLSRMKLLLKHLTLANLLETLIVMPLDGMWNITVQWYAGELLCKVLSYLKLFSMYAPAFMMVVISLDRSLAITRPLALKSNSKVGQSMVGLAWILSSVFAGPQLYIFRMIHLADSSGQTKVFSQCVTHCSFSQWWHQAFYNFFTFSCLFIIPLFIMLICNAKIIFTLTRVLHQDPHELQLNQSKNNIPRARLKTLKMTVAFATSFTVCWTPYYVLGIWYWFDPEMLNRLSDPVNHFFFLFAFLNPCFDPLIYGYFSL
5-hydroxytryptamine receptor 2A (Homo sapiens), sequence (P28223 whole entry, looked up): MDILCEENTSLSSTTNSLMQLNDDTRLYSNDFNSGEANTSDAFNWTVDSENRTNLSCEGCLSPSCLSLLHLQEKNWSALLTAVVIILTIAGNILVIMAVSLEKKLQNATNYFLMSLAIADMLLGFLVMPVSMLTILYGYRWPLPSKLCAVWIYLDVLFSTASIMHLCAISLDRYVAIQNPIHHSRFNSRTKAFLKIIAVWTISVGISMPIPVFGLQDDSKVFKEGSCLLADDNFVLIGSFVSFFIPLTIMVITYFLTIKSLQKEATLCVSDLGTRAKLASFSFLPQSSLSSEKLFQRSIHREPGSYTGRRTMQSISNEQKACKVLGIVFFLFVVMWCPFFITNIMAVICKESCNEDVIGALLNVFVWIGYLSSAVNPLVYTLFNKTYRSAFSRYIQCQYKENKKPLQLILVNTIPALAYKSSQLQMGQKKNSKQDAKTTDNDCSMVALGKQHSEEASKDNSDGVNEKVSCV

CN(CCCN1c2ccccc2CCc2ccccc21)CC(=O)c1ccc(Cl)cc1
not listed: [16] | [17] | [18] | [19] | [20]
inactive: all other assays above

CCCCO
not listed: [18] | [19] | [20]
inactive: all other assays above

CC(C)Cc1ccc(CC(=O)O)cc1
not listed: [9] | [20]
inactive: all other assays above

C=C(C)[C@@H]1CC=C(C)CC1
not listed: [8] | [15]
inactive: all other assays above

CCOC(=O)C(C)Oc1ccc(Oc2nc3ccc(Cl)cc3o2)cc1 (stereo not given)
not listed: [9] | [11] | [17] | [20]
inactive: all other assays above

COc1cc(C(=O)NC2CCN(C)CC2)ccc1Nc1ncc2c(n1)N(C1CCCC1)CC(F)(F)C(=O)N2C
active: [1] 28.1 µM | [7] 16.7 µM | [8] 37.4 µM | [15] 49.9 µM
not listed: [10] | [11] | [12] | [17] | [18] | [20]
inactive: all other assays above

NCCc1cnc[nH]1
not listed: [8] | [19]
inactive: all other assays above

Cn1c(N)nc2nc[nH]c2c1=O
not listed: [11] | [13] | [14] | [15] | [18] | [19] | [20]
inactive: all other assays above

O=C(Oc1cccc2cccnc12)c1ccccc1
active: [1] 2.98 µM | [12] 23.7 µM
not listed: [15] | [19] | [20]
inactive: all other assays above

CCc1cc(SCc2sc(-c3ccc(C(F)(F)F)cc3)nc2CN2CCN(c3ccc(OC)cc3)CC2)ccc1OCC(=O)O
active: [1] 54.5 µM | [7] 36.3 µM | [8] 32.4 µM | [20] 12.9 µM
inactive: [2] | [3] | [4] | [5] | [6] | [10]

COC(=O)CCCCCCCC(=O)OC
not listed: [7] | [10] | [19]
inactive: all other assays above

CCCCCCOC(=O)c1ccccc1
not listed: [7] | [12] | [17] | [18] | [19] | [20]
inactive: all other assays above

CC1(C)[C@@H](O)CC[C@]2(C)[C@H]3C(=O)C=C4[C@@H]5C[C@@](C)(C(=O)O)CC[C@]5(C)CC[C@@]4(C)[C@]3(C)CC[C@@H]12
active: [1] 67.8 µM | [2] 34.3 µM | [7] 32 µM | [9] 48.4 µM
not listed: [8] | [10] | [11] | [12] | [18] | [20]
inactive: all other assays above

C/C=C/C=C/CO
not listed: [8] | [14] | [18] | [19]
inactive: all other assays above

NCCN1CCOCC1
not listed: [7] | [17] | [19]
inactive: all other assays above

CC(=O)Nc1cccc(N)c1
not listed: [8] | [11] | [19] | [20]
inactive: all other assays above
